Our source for the INHIBITION values is ChEMBL document CHEMBL4513216, “Probing the Open Global Health Chemical Diversity Library for Multistage-Active Starting Points for Next-Generation Antimalarials” (ACS Infect Dis, 2020).

Screen size: about 69,000 compounds; about 8,600 (12%) showed an effect of 50% or more. What follows is part of a selection rich in strong results, with near analogues and random picks from the rest.

The test system of the assay is Plasmodium berghei. In words: Screen against P. berghei liver stage (PbLuc), transformed with Luciferase, at 10uM. As to conditions: tested at 10 uM. The class given is functional, HepG2.
In the case of `Cc1oncc1C(=O)N1CCOCC2(CCN(c3ccccn3)C2)C1` (stereo not drawn), the INHIBITION is recorded as 45.1%.

On to `Cc1cccc(C(C(=O)NCc2nc(-c3ncccn3)no2)N(C)C)c1` (stereo not drawn), for which the INHIBITION came to 56.3%.

As for `Cc1cc(N2CCCC(O)(CN(C)C)C2)c2cc3c(cc2n1)OCO3` (stereo not drawn), the INHIBITION is 11.6%.

Turning to `N[C@H]1CN(CCOc2ccc(F)cc2)C[C@@H]1C1CC1`, the INHIBITION came out at 27.6%.

As to `O=C(CN(Cc1ccccc1)CC1CCOCC1)Nc1nccs1`, the INHIBITION is recorded as -1.53%.

In the case of `O=C(Cc1ccccc1F)N1CCCCC1c1ccn2ccnc2n1` (stereo not drawn), the INHIBITION was 51.5%.

Take `COc1cccn(CC(=O)N2CCCC3(CCCCC3)C2)c1=O`: the INHIBITION turned out to be -17.7%.

For the molecule `COc1ncnc(N)c1CNCCOc1ccccc1Cl`, the INHIBITION came to 21.3%.

Consider `CC(C)C(=O)N(C)Cc1nc(N2CCCC2)ncc1-c1ccncc1`, for which the INHIBITION is 11.235%.

As for `COCCN1CCCC12CCN(Cc1cccnc1OC)CC2`, the INHIBITION is 26%.

Consider `COc1cccc(CC(=O)N2CCc3ncnc(C)c3CC2)c1`, for which the INHIBITION amounted to 61.5%.

`CCOc1cc(=O)n2c(c1C(=O)OCc1ccc(F)cc1)CCCC2`: the INHIBITION amounted to -3.77%.

Take `NC(=O)NCC(=O)N1CCCC(c2nccn2CC2CCC2)C1` (stereo not drawn): the INHIBITION is 17.5%.

As for `CCN(CC)Cc1nc2c(o1)CN(C(=O)c1ccncc1F)C2`, the INHIBITION worked out at 3.17%.

As to `Cc1cc(C)c(CNC(=O)N2CCCC2c2ccccn2)c(=O)[nH]1` (stereo not drawn), the INHIBITION is -14.7%.

In the case of `CS(=O)(=O)N[C@@H]1CN(Cc2ccccc2)C[C@@H]2CCCO[C@@H]21`, the INHIBITION turned out to be -57.7%.

For `Cc1nc2c(c(NCc3nc4ccccc4s3)n1)CCNCC2`, the INHIBITION was found to be 75.8%.

Take `COC(=O)[C@H](C)NC(=O)c1cc(-c2cccc(Cl)c2)no1`: the INHIBITION is given as 3.16%.

`Cc1ccc(C2CCCN(S(C)(=O)=O)C2)nc1` (stereo not drawn): the INHIBITION amounted to 6.75%.

Take `C=Cn1cc(CN2CCc3nc(-c4cccnc4)nc(O)c3C2)c(C)n1`: the INHIBITION came out at 1.5%.

Consider `Cc1ccc2c(c1)SCC(=O)N2Cc1noc(C2CC2)n1`, for which the INHIBITION is listed as -0.578%.

With `Cc1ccc(NCc2cnc3n2CCN(c2ncccn2)CC3)nn1`, the INHIBITION is reported as 35.2%.

With `Cn1ncc2c1NC(=O)CC2c1ccccc1Cl` (stereo not drawn), the INHIBITION is 54.5%.

Consider `C[C@@H]1CN(CC(C)(C)N2CCCCC2)C[C@@]1(O)C1CC1`, for which the INHIBITION is given as 31.7%.

Take `CO[C@H]1CCN(C2CCOCC2)C[C@@H]1Cc1ccccc1`: the INHIBITION is given as -8.51%.

For `Cc1cc(CN2CCOC(CNc3cccnn3)C2)on1` (stereo not drawn), the INHIBITION was 2.3%.

Turning to `CCn1ccnc1CN1CCCN(C(=O)c2ccsc2)CC1`, the INHIBITION is on record as 16.165%.

Turning to `CCc1cc(N(C)CCc2c(C)n[nH]c2C)ncn1`, the INHIBITION amounted to 23%.

For the molecule `OC1CCN(c2ccnc(NCCN3CCc4ccccc4C3)n2)C1` (stereo not drawn), the INHIBITION is 8.38%.

On to `COc1ccc2c(c1)CN(C)C(=O)CCN2CC(O)C(F)(F)F` (stereo not drawn), for which the INHIBITION was -8.04%.

`O=S(=O)(C1CC1)N1C[C@H]2CCC[C@@]2(COCc2ccccn2)C1`: the INHIBITION was determined as 43.9%.

In the case of `COc1cccc2c1ccn2CCNC(=O)CCNc1ncccn1`, the INHIBITION is reported as 38.5%.

For `c1cncc(CN2CC[C@@H]3O[C@H](COCCN4CCCC4)CC[C@@H]32)c1`, the INHIBITION is listed as -51%.

In the case of `COc1cccc(-c2noc(C3CCN(Cc4cn(C)nc4C)C3)n2)c1` (stereo not drawn), the INHIBITION amounted to 84.8%.

As for `O=C(Cc1ccccc1F)N1C[C@@H]2COC[C@]2(COc2cccnc2)C1`, the INHIBITION was 39.2%.

As to `COCCN1C[C@@H]2CN(Cc3cccc(C)n3)C[C@@H]2C1=O`, the INHIBITION was 14.1%.

For `O=C1COC2(COCCN(Cc3ccsc3)C2)CN1c1ccoc1` (stereo not drawn), the INHIBITION is 12.4%.

As to `CC(C)(C)CC(=O)N1CCc2sccc2C1`, the INHIBITION came to -46.6%.

For the molecule `COc1ccc(C(C)C)cc1C1CC(=O)NCc2nc(N(C)C)sc21` (stereo not drawn), the INHIBITION came to 52.2%.

For the molecule `c1ccc(-c2cc(CNCCN3CCOCC3)c3nnnn3c2)cc1`, the INHIBITION is on record as 5.11%.

As for `Cc1cnc(N)c(C(=O)C2CCN(C(=O)c3cnc(C)nc3C)CC2)c1`, the INHIBITION is -2.11%.

Take `Cc1csc(C2CCCN(C(=O)c3c[nH]c(C)n3)C2)n1` (stereo not drawn): the INHIBITION worked out at 24%.

In the case of `CN1CCCCC12CCN(c1nncs1)CC2`, the INHIBITION was -0.804%.

`Cc1ccc(N2CCC(CCN3CCCC3=O)CC2)nn1`: the INHIBITION stood at 27.7%.

With `CCCn1ncc(C2CC(=O)NCc3nc4sc(C)cn4c32)c1C` (stereo not drawn), the INHIBITION stood at 44.7%.

With `CCS(=O)(=O)N1CCC2(CCN(Cc3ccc(C)o3)C2)C1` (stereo not drawn), the INHIBITION is recorded as 13.1%.

For the molecule `CC(C)c1nnc(NC(=O)c2cccc(OCC(F)(F)F)n2)[nH]1`, the INHIBITION is on record as -38.6%.

Regarding `Nc1nc(CCC(=O)N2CCOC(CC3CCCCC3)C2)cs1` (stereo not drawn), the INHIBITION amounted to 85.1%.

Turning to `Cc1occc1C(=O)NCC(=O)NCCCOc1ccc(F)cc1`, the INHIBITION came out at 54.5%.

On to `CC(C)Nc1nc(N2CCOCC2)nc2c1CN(CC(=O)N(C)C)CC2`, for which the INHIBITION is listed as 20.5%.

As to `COCCn1ccnc1-c1cc(CN2CCCCC2)cs1`, the INHIBITION came to 8.51%.

For the molecule `CCCc1n[nH]cc1C(=O)NCC1COc2cc(OC)ccc2C1` (stereo not drawn), the INHIBITION came to -3.83%.

For `CC(C)(C)c1n[nH]c(C2CN(C(=O)CCc3cccs3)CCO2)n1` (stereo not drawn), the INHIBITION was determined as -32.5%.
